Drawing on PubChem BioAssay (Tox21), this text covers Potency and outcome for seven compounds.

SMILES strings stand for the structures. A number with no mark means an inactive call. Inconclusive results are not listed. The source made the active and inactive calls. Unless noted, the call rests on the fitted dose curve; in most records, active means well fitted curve in the direction sought with a large enough effect in the repeat runs; inconclusive means weak or mixed curves; inactive means no such curve, though single readings can be large; an effect the other way counts as inactive or inconclusive.

Test [1] can be described thus: qHTS assay for small molecule agonists of the p53 signaling pathway - cell viability (AID 651633; calls by dose curve; further: nearly all actives have a fitted effect of over 30% in size; further: potency means the concentration at half of the fitted maximal effect). The gist of the method: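 p53RE-bla cells were treated with compound for 16 hours at 37 C. Cytotoxicity was then measured as CellTiter-Glo luminescence after 30 min at room temperature.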
(In general: qHTS replaces the single test concentration by a dilution series.)

The nature of test [2]: qHTS assay for small molecules that induce genotoxicity in human embryonic kidney cells expressing luciferase-tagged ATAD5 - cell viability (AID 651634; calls by dose curve; further: nearly all actives have a fitted effect of over 25% in size; further: potency means the concentration at half of the fitted maximal effect). The gist of the method: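 15.5 hr compound or vehicle exposure of HEK293T cells expressing luciferase-tagged ATAD5 at 37C; live-cell protease activity is read by fluorescence after 30 min of CellTiter-Fluor.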
A short description of test [3]: qHTS assay for small molecule disruptors of the mitochondrial membrane potential (AID 720635). Further: potency means the concentration at half of the fitted maximal effect. The gist of the method:
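HepG2 cells exposed to compound 1 hr at 37C, then Mito-MPS dye 30 min. Ratio read of aggregate (540/590 nm) versus monomer (490/535 nm) fluorescence.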

Test [4] in a line: qHTS assay to test for compound auto fluorescence at 590 nm (red) in HepG2 cells (AID 720674). The gist of the method:
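Fluorescence at 590 nm emission following 540 nm excitation was recorded from HepG2 wells one hour after compound transfer, with DMSO-only wells as vehicle and Rose Bengal sodium equivalency as the scale.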

Test [5] in a line: qHTS assay to test for compound auto fluorescence at 535 nm (green) in HepG2 cells (AID 720675).
Test [6] is described as follows: qHTS assay to test for compound auto fluorescence at 460 nm (blue) in HEK293 cells (AID 720678). The gist of the method: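 Blue-channel (Ex/Em 405/460 nm) intensity measured in HEK293 cultures after overnight compound exposure at 37C; signal expressed relative to triamterene. Cells plated 2,000 per well in 10% dialyzed FBS medium and allowed 4-5 hr to attach.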
A short description of test [7]: qHTS assay to test for compound auto fluorescence at 590 nm (red) in HEK293 cells (AID 720679). The method in brief: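 Red-channel autofluorescence (Ex/Em 540/590 nm; Rose Bengal sodium reference) was measured after overnight 37C, 5% CO2 exposure of attached HEK293 cells, 2,000 per well in medium with 10% dialyzed FBS.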
Test [8] can be described thus: qHTS assay to test for compound auto fluorescence at 535 nm (green) in HEK293 cells (AID 720680).
Test [9] in a line: qHTS assay to test for compound auto fluorescence at 460 nm (blue) in HEK293 cell free culture (AID 720681). The gist of the method: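 Compounds were added to cell-free DMEM with 10% FBS and fluorescence read directly. The blue channel used 405 nm excitation and 460 nm emission, with triamterene as the reference fluorophore.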
Test [10] is described as follows: qHTS assay to test for compound auto fluorescence at 535 nm (green) in HEK293 cell free culture (AID 720682). The method in brief:
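Measurement is a direct plate read of green fluorescence (485 nm in, 535 nm out) after compound addition to serum-supplemented DMEM lacking cells, with fluorescein used to express intensities.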

A short description of test [11]: qHTS assay to test for compound auto fluorescence at 590 nm (red) in HEK293 cell free culture (AID 720683). The gist of the method: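 Cell-free wells of DMEM with 10% FBS received compound, and intrinsic fluorescence was read at excitation/emission 540/590 nm. Values expressed as equivalence to Rose Bengal sodium.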
Test [12] is described as follows: qHTS assay to test for compound auto fluorescence at 590 nm (red) in HepG2 cell free culture (AID 720684). The method in brief: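 Auto fluorescence equivalency versus Rose Bengal sodium, red channel Ex/Em 540/590 nm; compounds in cell-free MEM/10% FBS; DMSO vehicle control.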
Test [13] in a line: qHTS assay to test for compound auto fluorescence at 460 nm (blue) in HepG2 cell free culture (AID 720685). The gist of the method: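 Cell-free plates of MEM plus 10% FBS received 23 nL compound or DMSO vehicle; blue-channel (405/460 nm) intensity scored against triamterene as reference fluorophore.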
The nature of test [14]: qHTS assay to test for compound auto fluorescence at 535 nm (green) in HepG2 cell free culture (AID 720686).
Test [15] in a line: qHTS assay to test for compound auto fluorescence at 460 nm (blue) in HepG2 cells (AID 720687). Further: potency means the concentration at half of the fitted maximal effect. The method in brief:
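HepG2 cells in MEM with 10% FBS, attached overnight at 37 C, were exposed to compound or DMSO for 1 hr at 37 C, 5% CO2. Blue fluorescence was read at 405/460 nm, with triamterene as reference fluorophore.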

The nature of test [16]: qHTS assay for small molecule disruptors of the mitochondrial membrane potential - cell viability (AID 720634; calls by dose curve; further: nearly all actives have a fitted effect of over 20% in size; further: potency means the concentration at half of the fitted maximal effect). The gist of the method:
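In this qHTS format, HepG2 cells plated overnight were pinned with compound, incubated 1 hr, and assayed for ATP luminescence with CellTiter-Glo after m-MPI dye addition.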

Test [17] addresses Glucocorticoid receptor (Homo sapiens) (UniProt P04150). Put plainly: qHTS assay to identify small molecule agonists of the glucocorticoid receptor (GR) signaling pathway (AID 720691; active means well fitted activation curve with a large enough effect in the signal ratio in the repeat runs, not every such curve was filed as active; the % refers to the signal ratio). Conditions: GR-bla HeLa, beta-lactamase reporter ratio, 18 h; activation: at 62.4 µM (top of the series). The gist of the method: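 Measures GR pathway activation through a GRE-beta-lactamase reporter stably integrated in HeLa cells, with 18 h compound treatment at 37 C and fluorescence detection using a FRET substrate.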

Test [18] has the same target. The experiment in a line: qHTS assay to identify small molecule antagonists of the glucocorticoid receptor (GR) signaling pathway (AID 720692; active means well fitted inhibition curve with a large enough effect in the signal ratio in the repeat runs, not every such curve was filed as active; the % refers to the signal ratio). The gist of the method:
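Tox21 10K library screened in concentration-response for blockade of dexamethasone (5 nM final)-induced GRE-bla reporter activity in HeLa cells; 18 h treatment, fluorescence read.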
Tags describe the fitted curve by direction and shape or compound fluorescence and quenching.

Chain of Glucocorticoid receptor (Homo sapiens) (P04150 whole entry, looked up): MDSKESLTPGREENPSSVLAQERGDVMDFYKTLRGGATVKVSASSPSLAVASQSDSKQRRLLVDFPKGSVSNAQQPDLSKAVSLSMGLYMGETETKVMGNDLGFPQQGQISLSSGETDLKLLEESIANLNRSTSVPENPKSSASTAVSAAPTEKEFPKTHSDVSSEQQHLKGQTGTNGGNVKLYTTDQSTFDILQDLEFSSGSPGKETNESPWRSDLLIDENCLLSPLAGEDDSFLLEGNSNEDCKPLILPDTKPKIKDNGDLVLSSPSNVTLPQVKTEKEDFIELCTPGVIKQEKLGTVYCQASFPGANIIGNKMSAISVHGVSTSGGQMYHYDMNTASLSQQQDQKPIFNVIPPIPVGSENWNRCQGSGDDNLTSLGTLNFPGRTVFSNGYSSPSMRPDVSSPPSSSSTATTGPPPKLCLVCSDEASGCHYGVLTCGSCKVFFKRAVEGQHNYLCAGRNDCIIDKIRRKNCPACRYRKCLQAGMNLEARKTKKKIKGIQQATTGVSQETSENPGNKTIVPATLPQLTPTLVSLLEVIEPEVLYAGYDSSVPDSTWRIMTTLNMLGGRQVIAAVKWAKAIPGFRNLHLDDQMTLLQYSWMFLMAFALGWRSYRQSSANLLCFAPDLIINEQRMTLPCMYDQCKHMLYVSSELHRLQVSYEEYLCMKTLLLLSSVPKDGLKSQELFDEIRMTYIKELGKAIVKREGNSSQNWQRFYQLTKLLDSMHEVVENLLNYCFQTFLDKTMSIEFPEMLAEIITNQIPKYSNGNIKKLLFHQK

With `CC1=C(/C=C/C(C)=C/C=C/C(C)=C/C=O)C(C)(C)CCC1`, the Potency in test [1] was 43 µM (active); in test [2], 60.8 µM (active); in [3], 15.3 µM (active). The Potency result in test [4], in test [5], in test [6], in test [7], in test [9] and in [11] was “inactive” each time. Moreover, the Potency entry in [12], in test [13], in test [14] and in [15] was “inactive” throughout. Further, the compound was called inactive in [8] and in [10].

For `CCCCCCCCCCCCCCCCCC[N+](C)(C)C`, the values for the Potency in test [1], in test [2] and in test [3] were 61.3 µM (active), 61.3 µM (active) and 48.7 µM (active), respectively. Also, the Potency result in test [4], in test [5], in test [6], in test [7], in test [9] and in test [11] was “inactive” each time. Further, the Potency entry in test [12], in test [13], in [14] and in test [15] was “inactive” in each case. Besides, the outcome in [8] and in test [10] was inactive.

As for `N#CSc1ccc(N)c([N+](=O)[O-])c1`, the Potency entry in [1], in test [16], in test [4], in [5], in test [6] and in test [7] was “inactive” each time. Moreover, the Potency entry in test [11], in test [12], in test [13], in test [14], in test [15] and in [17] was “inactive” throughout. In addition, the Potency in test [2] and in test [3] was 61.5 µM (active) throughout. Also, the compound was classed as inactive in test [8] and in test [10].

As for `CCCCCCCC[P+](CCCCCCCC)(CCCCCCCC)CCCCCCCC`, the Potency in [1] was 12.1 µM (active); in test [2], 13.6 µM (active); in [16], 21.6 µM (active); in test [3], 0.0963 µM (active). Moreover, the Potency entry in test [4], in test [5], in test [6], in test [9], in test [11] and in test [12] was “inactive” in each case. In addition, the Potency entry in test [13] and in test [15] was “inactive” throughout. Besides, the compound was called inactive in test [8] and in [10].

Regarding `Cc1ccc2oc(CN(Cc3ccccc3)C(=O)Nc3c(F)cc(F)cc3F)c(-c3ccc(Cl)cc3)c2c1`, the Potency entry in test [2], in test [4], in test [5], in [6], in test [7] and in [9] was “inactive” in each case. In addition, the Potency entry in [11], in test [12], in test [13], in [14], in test [15] and in [17] was “inactive” throughout. Moreover, in test [18], the Potency entry is “inactive”. Moreover, the Potency in test [3] was 18.7 µM (active). In addition, the result in test [8] and in test [10] was inactive.

With `CN1CCC(Nc2ncc3ncnc(Nc4ccc(F)c(Cl)c4)c3n2)CC1`, the Potency entry in test [1], in [2], in [16], in [4], in test [5] and in [7] was “inactive” each time. Besides, the Potency entry in test [11], in [12] and in test [14] was “inactive” each time. Also, the result in [8] and in test [10] was inactive. For the same compound, in test [15], the Potency was 12.6 µM [fluorescent] (active).

`CCN(CC)CCNC(=O)c1c(C)[nH]c(/C=C2\C(=O)Nc3ccc(F)cc32)c1C`: the Potency in test [1] was 11.9 µM (active). Further, the Potency result in [16], in test [4], in test [6], in [7], in test [9] and in test [11] was “inactive” each time. Further, the Potency entry in [13] and in test [15] was “inactive” in each case. Further, the call in [8] and in test [10] was inactive.
